# The whole screen tested about 140,000 compounds, of which about 860 (0.61%) were called active. This excerpt belongs to a sample that is enriched for actives. A number with no mark means an inactive call. Rule as the data show it: active = inhibition above about 25%; inactive = the rest.
# Target: E3 ubiquitin-protein ligase RBX1 (Homo sapiens) + Cullin-1 (Homo sapiens) (UniProt P62877+Q13616)
# Experiment: inhibitors of human ROC1-CUL1 ubiquitin ligase activity (AID 1347404)
# Conditions: in vitro K48 di-Ub FRET, acceptor:donor ratio, 45 min; at 10 µM; hits give high values
# Sequence of E3 ubiquitin-protein ligase RBX1 (Homo sapiens) + Cullin-1 (Homo sapiens) (P62877 whole entry, looked up): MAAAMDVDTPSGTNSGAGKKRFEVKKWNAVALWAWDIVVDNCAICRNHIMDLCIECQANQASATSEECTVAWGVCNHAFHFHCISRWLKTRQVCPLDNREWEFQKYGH
# Sequence of E3 ubiquitin-protein ligase RBX1 (Homo sapiens) + Cullin-1 (Homo sapiens) (Q13616 whole entry, looked up): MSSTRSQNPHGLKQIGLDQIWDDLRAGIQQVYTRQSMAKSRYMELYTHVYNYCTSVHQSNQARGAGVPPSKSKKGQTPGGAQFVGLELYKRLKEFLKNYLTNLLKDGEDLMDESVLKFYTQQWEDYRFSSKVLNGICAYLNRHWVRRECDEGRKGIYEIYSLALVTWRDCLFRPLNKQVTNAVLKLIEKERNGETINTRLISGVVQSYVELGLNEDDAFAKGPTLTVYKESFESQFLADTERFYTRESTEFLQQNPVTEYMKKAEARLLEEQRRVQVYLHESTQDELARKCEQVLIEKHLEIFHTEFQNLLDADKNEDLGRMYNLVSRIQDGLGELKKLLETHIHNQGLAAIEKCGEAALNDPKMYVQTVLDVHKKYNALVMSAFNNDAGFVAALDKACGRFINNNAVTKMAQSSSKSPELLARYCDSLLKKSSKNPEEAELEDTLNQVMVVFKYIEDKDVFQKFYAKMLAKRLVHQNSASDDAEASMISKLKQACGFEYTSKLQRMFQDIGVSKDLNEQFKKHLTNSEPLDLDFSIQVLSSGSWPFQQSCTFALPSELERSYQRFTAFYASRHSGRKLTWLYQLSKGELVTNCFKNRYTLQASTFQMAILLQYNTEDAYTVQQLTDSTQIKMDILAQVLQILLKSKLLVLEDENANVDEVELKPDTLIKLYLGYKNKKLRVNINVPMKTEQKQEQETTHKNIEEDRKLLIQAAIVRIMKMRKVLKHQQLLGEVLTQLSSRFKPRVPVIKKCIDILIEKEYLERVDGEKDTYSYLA
row,SMILES,inhibition
1,O=C(/C=C/c1ccc([N+](=O)[O-])o1)c1ccco1,-10.2%
2,COc1ccc(C(Nc2cc(C)ccn2)c2ccc3cccnc3c2O)c(OC)c1OC (centres undefined),2.02%
3,COc1ccc(/C=C/C(=O)c2cc3ccccc3oc2=O)c(OC)c1,-5.94%
4,O=C1SC(=Nc2ccccc2)N=C1Cc1cccc(OC(=O)c2ccccc2)c1,2.05%
5,CCOC(=O)C(C(=O)OCC)c1ccc(OC)cc1[N+](=O)[O-],2.12%
6,Cn1c(CC(=O)c2ccc(F)cc2)nccc1=O,2.65%
7,CCN1CCN(c2nc(-c3ccc(OC)cc3)cc(=O)[nH]2)CC1,5.84%
8,O=C(O)c1cc2c(s1)C=Cc1ccccc1C2,4.96%
9,COCCNC(=O)C1CCN(c2nc(C)c3cc(C)c(C)cc3n2)CC1,-4.41%
10,Cc1ccc(-c2c3nnc4ccccc4c3nc3sc4c(=O)[nH]c(C)nc4c23)cc1,6.93%
11,O=C(Nc1ccc(S(=O)(=O)O)c2cc(S(=O)(=O)O)cc(O)c12)c1ccccc1,63.3% (active)
12,Cc1nc2ccccc2n1/N=C/c1ccccc1,3.45%
13,Fc1cc(Br)cc2c1NC(c1ccccc1C(F)(F)F)C1CC=CC21 (centres undefined),1.76%
14,CCOc1cccc(CC(=O)N2CCc3c([nH]c4ccccc34)C2c2ccc(F)cc2)c1OCC (centres undefined),1.07%
15,Cc1cc(O)c(C(=O)C2=CSc3nnc(-c4ccccc4)n3N=C2)cc1Cl,2.34%
16,Cc1c(/C=N/NC(=O)CSc2nc3ccccc3s2)c2ccccc2n1C,5.36%
17,COC(=O)Nc1ccc(S(=O)(=O)N2CCn3c4c(c5cc(C)ccc53)CCCC42)cc1 (centres undefined),-2.9%
18,Cc1ccc(C2Oc3ccccc3C3CC(c4cccs4)=NN32)o1 (centres undefined),0.171%
19,NC(=O)c1ccccc1NC(=O)c1ccc(CN2CCCCC2)cc1,4.02%
20,CN1C(=O)C(C(=NCc2ccccc2)c2nn[nH]n2)C(=O)c2ccccc21 (centres undefined),2.67%
21,Nc1nnnn1/N=C/c1ccc([N+](=O)[O-])o1,5.46%
22,COc1ccc(OC)c(/C=C/C(=O)c2ccc(OC)c(OC)c2)c1,-2.06%
23,COCCCNC(=O)c1ccc2c(c1N)C(=O)c1ccccc1C2=O,5.03%
24,N=C1/C(=C/c2cccc(OC(=O)c3ccc(Cl)cc3)c2)C(=O)N=C2SC(c3cccs3)=NN12,49.6% (active)

row,SMILES,inhibition
1,CCCNC(=O)C1CCN(Cc2ccccc2C)CC1,4.05%
2,O=C(O)CSCC(=O)Nc1nccs1,-17.6%
3,CCOC(=O)C1=c2s/c(=C/c3ccc(Cl)cc3)c(=O)n2C(=N)C(C(=O)OC)C1c1ccc(Cl)cc1 (centres undefined),-2.16%
4,COc1cc(/C=C2\C(=N)N3N=C(Cc4cccs4)SC3=NC2=O)cc(OC)c1OC,6.55%
5,Nc1nc2cccnc2cc1Br,1.54%
6,O=C([O-])c1ccc(C[n+]2c3ccccc3n3nc4c(cc32)c2cccc3cccc4c32)cc1,-16.8%
7,CC(C)(C)NS(=O)(=O)Cc1ccc(Cl)cc1Cl,7.68%
8,CCCCCCCCCCCCOc1c(OC)cc(C(=O)O)cc1OC,26.5% (active)
9,O=C(C[n+]1c2ccccc2n2nc3c(cc21)c1cccc2cccc3c21)Nc1nc2ccccc2[nH]1,93.1% (active)
10,Clc1ccc(COn2nnc3ccccc32)cc1Cl,-0.0969%
11,Nc1nc2c(ncn2S(=O)(=O)c2ccc(C(=O)O)cc2)c(=O)[nH]1,7.51%
12,Cc1ccc(N2C(=O)c3ccccc3NC2c2ccc(OCc3ccccc3)cc2)cc1 (centres undefined),8.59%
13,COc1cc(C(=O)N/N=C(/C)c2cccnc2)cc(OC)c1OC,-15.1%
14,COCC(=O)N1CCCC(C(=O)c2cccc(C(F)(F)F)c2)C1 (centres undefined),11%
15,Clc1ccc(C2=CSC3=Nc4cccc5cccc(c45)N23)cc1,86.8% (active)
16,O=C(/C=C/c1ccccc1)Oc1cccc(C(=O)Nc2nc3ccccc3[nH]2)c1,14.2%
17,CC1(C)CC(=O)C(=Cc2c[nH]c3ccccc23)C(=O)C1,-0.144%
18,C=CCn1c(SCC(=O)c2ccccc2)nc2ccccc2c1=O,2.49%
19,COCCCN1C(=O)CC(CC(=O)N2CCN(C)C(c3ccccc3)C2)(c2ccccc2OC)C1=O (centres undefined),9.56%
20,CCN(CC)C(=O)c1sc(NC(=O)C(Sc2ccccc2)c2ccccc2)c(C#N)c1C (centres undefined),2.76%
21,CC(O)c1cn(C2CCN(c3nc4ccccc4s3)CC2)nn1 (centres undefined),4.88%
22,C#CCOc1ccc(/C=C2\SC(=S)N(c3cccc(C(=O)O)c3)C2=O)cc1OC,-1.21%
23,CCCOc1ccccc1/C=C1\C(=O)NN(c2cccc(Br)c2)C1=O,20%
24,Clc1cccc(N2N=C(c3cccs3)CC2c2ccccc2)c1 (centres undefined),-9.66%

row,SMILES,inhibition
1,CC(C)(C)NS(=O)(=O)c1ccc(NC(=O)C2CCCO2)cc1 (centres undefined),-1.62%
2,CCCc1sc(-n2c(C)cc(/C=C3/C(=O)NC(=S)N(C)C3=O)c2C)c(C#N)c1C,76.1% (active)
3,Cc1cc(C(=O)O)ccc1NCc1ccccc1,15.3%
4,O=C(Nc1ccc(S(=O)(=O)O)c2ccccc12)c1ccc(C(=O)Nc2ccc(S(=O)(=O)O)c3ccccc23)cc1,2.57%
5,C=CCC(=O)N1CCC(C2CCN(Cc3cccnc3)CC2)C1 (centres undefined),0.333%
6,Cc1ccc2nc(CNC(=O)Cn3nnnc3CN3CCC(C)CC3)cn2c1,-3.66%
7,Cc1cccc(-n2c(C)c(C)n3c4c(=O)n(CCCO)c(=O)n(C)c4nc23)c1,-0.432%
8,Cc1ccc(OC(=O)c2ccc(Br)cc2Br)c(C)c1,5.25%
9,COc1cccc(CC2(CO)CCN(C(=O)c3cnn(C(C)C)c3)CC2)c1,4.94%
10,COC(=O)c1ccc2c(c1)C1C=CCC1C(c1cccc([N+](=O)[O-])c1)N2 (centres undefined),5.03%
11,O=C(c1nn2c(C(F)(F)F)c3c(nc2c1Cl)-c1ccccc1CC3)N1CCN(c2ccc(F)cc2)CC1,-4.56%
12,COC(=O)c1ccccc1NC(=O)CCCC(=O)OCC(=O)c1ccc(Br)cc1,1.86%
13,O=C(OCc1ccc(Br)cc1)c1ccccc1C(=O)c1ccccc1,3.15%
14,CCOc1cc(Br)c(Br)c(C=Nc2cccc(NC(=O)c3ccc(Cl)cc3Cl)c2)c1O,13.5%
15,Cc1cc(/C=C2/C(=N)N3N=C(c4ccccc4Cl)SC3=NC2=O)c(C)n1-c1ccc(Cl)cc1Cl,2.61%
16,COc1cccc(C(=O)NC2(C(F)(F)F)C(=O)N=C3C2C(=O)NC(=O)N3c2ccc(C)cc2)c1 (centres undefined),-7.22%
17,CCOC(=O)c1cnc2c(C)cc(Cl)cc2c1N1CCN(Cc2ccccc2)CC1,-3.19%
18,N#Cc1ccc(-c2nc3cc(C#N)c(C#N)cc3nc2-c2ccccc2)cc1C#N,0.0365%
19,Cc1ccc(C2=NN3C(=N)/C(=C/c4ccco4)C(=O)N=C3S2)cc1,34.8% (active)
20,CCOC(=O)C1=C(C)N=c2s/c(=C\c3ccc(N(CC)CC)cc3O)c(=O)n2C1c1ccc(Br)cc1 (centres undefined),49.4% (active)
21,Cc1ccccc1OC(C)C(=O)Nc1nccs1 (centres undefined),0.702%
22,CCCCc1nnc(SCC2=Nc3ccc(F)cc3C(=O)C2)n1C,-6.52%
23,Cc1ccc(N=C2S/C(=C\c3cc(Cl)ccc3O)C(=O)N2C)cc1C,-0.425%
24,CCC(C)C(=O)Nc1ccc(I)cc1 (centres undefined),3.94%

row,SMILES,inhibition
1,COc1cccc(OC/C=C/CN2CCN(C)CC2)c1,-3.35%
2,CCOC(=O)CNc1nc2ccccc2n2c(C)nnc12,-3.19%
3,Cc1noc(C)c1C(=O)Nc1ccc(C(F)(F)F)cc1,1.67%
4,CC1=NC(=O)C(C#N)=C(C)C1CSCc1ccco1 (centres undefined),0.332%
5,O=C(Nc1cccc(Cl)c1)C(=S)NCc1ccco1,3.18%
6,CCOc1cccc2c1N[C@@H](c1ccc(C(=O)O)cc1)[C@H]1CC=C[C@@H]21,68.9% (active)
7,CN(C)c1ccc(/C=C2\SC(=N)N(c3nccs3)C2=O)cc1,-5.77%
8,Cc1ccc(C)c(NC(=O)NC2CCCc3ccccc32)c1 (centres undefined),-5.58%
9,O=C(Nc1ccccc1O)c1cccc(S(=O)(=O)Nc2ccc(F)cc2)c1,1.23%
10,O=C(COc1ccccc1Cl)Nc1nncs1,2.7%
11,Cc1scc(Cc2csc(C)c2C)c1C,-4.02%
12,O=C(NCN1CCN(CNC(=O)c2cccnc2)CC1)c1cccnc1,-0.31%
13,Clc1ccc(-c2cc3ccccc3o2)cc1,-1.45%
14,COC(=O)COc1ccc(/C=N/NC(=O)c2ccc(N(Cc3ccccc3Cl)S(C)(=O)=O)cc2)cc1,-4.5%
15,Cc1ccc(C2=NC(=O)OC2(C)C)c(C)c1,2.99%
16,CC(=O)c1ccc(NC(=O)CCCC(=O)OCC(=O)c2ccc(-c3ccccc3)cc2)cc1,-6.85%
17,Nc1ccc([N+](=O)[O-])cc1OCc1ccccc1,6.18%
18,CCCCNC(=O)c1nnn(-c2ccccc2)c1C,9.64%
19,O=C(OCc1ccccc1)c1ccc(O)c(O)c1,43% (active)
20,C=CCN1C(=O)N=C(Cc2ccc(-c3cccc(F)c3)o2)C1=O,2%
21,CN(C)/C=C/c1c(C#N)c(=O)oc2ccccc12,9.69%
22,COc1ccc(F)c(-c2nc(CN(C)Cc3nonc3C)c(C)o2)c1,3.31%
